Laboratory results from the supplement of paper PMC12636033.
± gives the standard deviation of the averaged measurements. The full ranking holds about 33,000 sequences; the median of “E-score (rank enrichment, -0.5 to 0.5)” is about -0.0068, and the highest 2% start at about 0.24. The entries come from a sample that favours the highest values as a whole.

Tested on: muMax20 (Max(13-93) K31hArg/K57hArg, M65Nle)
Test: PBM 8-mer E-score (E-score (rank enrichment, -0.5 to 0.5)); higher = stronger preferential binding
Procedure: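 Protein binding microarray (universal PBM chip covering all 10-mers in fixed probe flanks) with chemically synthesized human Max(13-93) bHLH-LZ analogs (not full-length Max) bearing noncanonical residues (hArg, Tha, Aib, Nle at 65) and aromatic Cys staples. Read-out per 8-mer (and its reverse complement): E-score (rank-based enrichment, -0.5 to 0.5) and Z-score of median probe intensity.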

Sequence | PBM 8-mer E-score
ATAAACGA | 0.229 ± 0.033
TATGAATA | 0.159 ± 0.029
AGTGTGAG | 0.163 ± 0.14
AATACGAG | 0.1434 ± 0.0014
GCCCCAAC | 0.167 ± 0.046
ATATACAA | 0.229 ± 0.069
ATATTGAT | 0.25 ± 0.047
ATTGCTGG | -0.0565 ± 0.13
CCCGTGCG | -0.166 ± 0.0035
ATGTGATA | 0.24 ± 0.12
ACGATAGA | -0.0358 ± 0.083
AAGCACTT | 0.132 ± 0.045
CAAGTGGG | 0.0751 ± 0.013
AATTATAT | 0.147 ± 0.044
AAAACAAG | 0.111 ± 0.034
AGGTGATG | -0.00343 ± 0.027
CACGTGAA | 0.368 ± 0.099
ACACAAAC | 0.25 ± 0.056
CATGTGAC | 0.314 ± 0.075
AATGAACT | -0.00523 ± 0.086
ATCCTAAG | -0.054 ± 0.025
AATCAGCG | -0.0368 ± 0.011

Sequence | PBM 8-mer E-score
AATACACG | 0.256 ± 0.027
ACATTTAG | 0.136 ± 0.066
TCAATAAA | 0.114 ± 0.043
AAAGATGT | 0.203 ± 0.0026
ACGTTATA | 0.228 ± 0.019
ATCACACC | 0.12 ± 0.065
CACGTGGG | 0.447 ± 0.062
AATCACCA | 0.133 ± 0.014
GCGTGCTA | 0.138 ± 0.033
GAATCAGA | -0.0136 ± 0.14
AGCCTGCA | 0.0231 ± 0.12
ATGCGCAA | 0.0942 ± 0.019
AACAAATG | 0.155 ± 0.052
CCATGTAG | 0.0489 ± 0.046
ATACGTAT | 0.308 ± 0.0025
AATACACT | 0.188 ± 0.042
AAGTCACT | 0.24 ± 0.12
TAGAAGAA | -0.0576 ± 0.025
GGCGGGAA | -0.0111 ± 0.026
AGATGTGG | -0.0064 ± 0.024
CCGTCGTC | -0.109 ± 0.011
ATAACACA | 0.186 ± 0.067

Sequence | PBM 8-mer E-score
ACATCGTA | 0.101 ± 0.015
CTAATAAG | 0.119 ± 0.044
TAAAAAAA | 0.159 ± 0.11
ACTATATG | 0.191 ± 0.089
CCCATTAA | -0.0202 ± 0.017
TAGTATGA | 0.247 ± 0.067
AAAGCTGG | 0.0179 ± 0.046
ATAAAAAG | 0.328 ± 0.066
ACCATATA | 0.278 ± 0.042
ATTTCAAC | 0.146 ± 0.078
TGTAATAA | 0.189 ± 0.076
ACAACAAA | 0.163 ± 0.0084
TTAATTAA | 0.324 ± 0.12
GACGGCCA | -0.0819 ± 0.046
ATTCCCCA | 0.209 ± 0.066
GCACAACC | -0.23 ± 0.0046
AATCTTTG | 0.0923 ± 0.013
ACGATTAA | 0.0506 ± 0.14
CAATACTA | 0.16 ± 0.062
GTAATAAC | 0.156 ± 0.072
CACGGGCG | -0.217 ± 0.14
ATCAGAGG | -0.121 ± 0.076

Sequence | PBM 8-mer E-score
CTACTCGC | -0.176 ± 0.076
ATAATACG | 0.19 ± 0.015
AGTATTTA | 0.222 ± 0.019
AACAATAT | 0.207 ± 0.061
ACGCACGC | 0.174 ± 0.014
CCTACCCC | 0.0896 ± 0.026
ATTATATG | 0.251 ± 0.03
ATAACTAG | 0.0985 ± 0.14
AGCCTATA | 0.25 ± 0.083
ACTGATGG | -0.0638 ± 0.09
CTTTTTCA | 0.0825 ± 0.076
AGTAGTAA | 0.151 ± 0.057
CGCAGAGA | -0.0723 ± 0.14
GTAGCTCA | -0.0957 ± 0.0039
CTCCCGTA | 0.0488 ± 0.069
TACATACA | 0.26 ± 0.025
CACTGACC | -0.132 ± 0.086
ACATGTGG | 0.335 ± 0.035
TAGTAACA | 0.239 ± 0.066
AGCATTAA | 0.232 ± 0.0024
